Data reported in PubChem BioAssay (Tox21).
Results filed as inconclusive are left out. The source made the active and inactive calls. Unless noted, calls come from the whole dose curve; as a rule, active = well fitted curve in the direction sought with a large enough effect in the repeat runs; inconclusive = weak or mixed curves; inactive = no such curve, though single readings can be large; an effect the other way counts as inactive or inconclusive.

Tests used:
[1] = qHTS assay to identify aromatase inhibitors - cell viability counter screen (AID 743084);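 note: cells stimulated with testosterone during compound exposure; nearly all actives have a fitted effect of over 55% in size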
[2] = qHTS assay to identify small molecule that activate the aryl hydrocarbon receptor (AhR) signaling pathway - cell viability counter screen (AID 743086);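 note: HepG2 liver cells carrying the AhR DRE luciferase reporter; series mostly up to about 70 µM; nearly all actives have a fitted effect of over 45% in size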
How it was run: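 HepG2-AhR-luc (HG2L7.5c1) cells, 4000/well, were preincubated 5 h at 37C, exposed to compound in qHTS format for 24 hr at 37C, then given CellTiter-Fluor for 30 min; viability was read as fluorescence in the reporter wells.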

[3] = biological target: Peroxisome proliferator-activated receptor gamma (Homo sapiens) (UniProt P37231); assay: qHTS assay to identify small molecule agonists of the peroxisome proliferator-activated receptor gamma (PPARg) signaling pathway (AID 743094; active = well fitted activation curve with a large enough effect in the signal ratio in the repeat runs, not every such curve was filed as active; the % refers to the signal ratio)
How it was run: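 Reporter activation was scored by fluorescence of cleaved LiveBLAzer B/G substrate (1 h, room temperature) in PPARg-bla HEK293H cells previously treated 17 h at 37C with DMSO-dissolved compounds.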

[4] = biological target: Peroxisome proliferator-activated receptor gamma (Homo sapiens) (UniProt P37231); assay: qHTS assay to identify small molecule antagonists of the peroxisome proliferator-activated receptor gamma (PPARg) signaling pathway (AID 743191; calls by dose curve; note: series mostly up to about 63 µM; nearly all actives have a fitted effect of over 30% in size)
How it was run: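 GeneBLAzer PPARg UAS-bla HEK293H cells carrying a UAS-driven beta-lactamase reporter were plated at 3000 cells/well, preincubated 5 h at 37C, then given compound for 17 h at 37C; LiveBLAzer B/G FRET substrate was read after 1 h at room temperature.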

[5] = qHTS assay for small molecule agonists of the antioxidant response element (ARE) signaling pathway (AID 743202; active = well fitted activation curve with a large enough effect in the signal ratio in the repeat runs, not every such curve was filed as active; the % refers to the signal ratio)
How it was run: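 Steps: seed ARE-bla HepG2 cells (2,000/well); incubate 5 h at 37 C; add compounds by pin tool; incubate 16 h at 37 C; add FRET substrate; read fluorescence after 2 h at RT.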

[6] = qHTS assay for small molecule agonists of the antioxidant response element (ARE) signaling pathway - cell viability counter screen (AID 743203; calls by dose curve; note: nearly all actives have a fitted effect of over 55% in size)
How it was run: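 Viability counter screen: stably transfected ARE-bla HepG2 line, 16 hrs compound exposure at 37C/5% CO2, ATP-based CellTiter-Glo luminescence measured in the reporter wells.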

[7] = qHTS assay for small molecule activators of the heat shock response signaling pathway - cell viability counter screen (AID 743209); note: nearly all actives have a fitted effect of over 50% in size
How it was run: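 Viability of HSE-bla HeLa cells is measured with CellTiter-Glo in the wells already used for the reporter read. Compound exposure lasts 5 h at 37 C, and luminescence is read after 30 min at room temperature.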

[8] = qHTS assay for small molecule activators of the heat shock response signaling pathway (AID 743210; active = well fitted activation curve with a large enough effect in the signal ratio in the repeat runs, with a control signal flat, not every such curve was filed as active; the % refers to the signal ratio;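 note: HeLa cells with beta-lactamase reporter driven by heat shock elements; series mostly up to about 63 µM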)
How it was run: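 Activation of heat shock element-controlled beta-lactamase expression is measured in HeLa cells by LiveBLAzer FRET fluorescence, with compound exposure lasting 5 h at 37 C and substrate loading 2.5 h at room temperature.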

[9] = qHTS assay to identify small molecule agonists of the peroxisome proliferator-activated receptor delta (PPARd) signaling pathway - cell viability counter screen (AID 743211); note: nearly all actives have a fitted effect of over 55% in size
How it was run: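 Luminescent ATP viability assay (CellTiter-Glo, 30 min RT) in UAS-bla HEK293H cells carrying the PPAR delta reporter construct, 3000 cells/well, after a 17 h compound treatment at 37 C.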

[10] = qHTS assay to identify small molecule antagonists of the peroxisome proliferator-activated receptor delta (PPARd) signaling pathway - cell viability counter screen (AID 743213); note: nearly all actives have a fitted effect of over 50% in size
How it was run: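 Same-well viability: cells pre-incubated 5 h, dosed with compound plus 300 nM L165041, kept 17 h at 37 C, FRET substrate 2 h RT, then CellTiter-Glo 30 min RT and luminescence.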

[11] = qHTS assay to identify small molecule agonists of the farnesoid-X-receptor (FXR) signaling pathway - cell viability counter screen (AID 743218); note: nearly all actives have a fitted effect of over 45% in size
How it was run: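 Viability of FXR-bla HEK 293T cells is measured by ATP-based CellTiter-Glo luminescence following 16 h compound treatment at 37 C and a prior 2 h room-temperature beta-lactamase substrate step.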

[12] = biological target: Bile acid receptor (Homo sapiens) (UniProt Q96RI1); assay: qHTS assay to identify small molecule agonists of the farnesoid-X-receptor (FXR) signaling pathway (AID 743220; active = well fitted activation curve with a large enough effect in the signal ratio in the repeat runs, not every such curve was filed as active; the % refers to the signal ratio)
How it was run: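 FXR-UAS-bla HEK 293T cells carrying a UAS-driven beta-lactamase reporter were plated for 5 h at 37C/5% CO2, then exposed to DMSO-dissolved Tox21 10K compounds for 16 h at 37C. A LiveBLAzer B/G FRET substrate was loaded for 2 h at room temperature before fluorescence reading.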

[13] = biological target: Vitamin D3 receptor (Homo sapiens) (UniProt P11473); assay: qHTS assay to identify small molecule agonists of the vitamin D receptor (VDR) signaling pathway (AID 743222; calls by dose curve)
How it was run: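 Fluorescence from cleaved LiveBLAzer B/G FRET substrate served as readout. VDR-bla cells had been treated 16 h at 37C with test compounds in DMSO, following a 4 h settling period, and substrate was loaded for 2 h at RT.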

[14] = qHTS assay to identify small molecule antagonists of the peroxisome proliferator-activated receptor gamma (PPARg) signaling pathway - cell viability counter screen (AID 743194); note: nearly all actives have a fitted effect of over 55% in size
How it was run: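 PPARg-UAS-bla HEK293H cells were plated, rested 5 h at 37 C, then treated with compounds plus rosiglitazone (50 nM final) for 17 h at 37 C; viability was then read by CellTiter-Glo luminescence after 30 min at room temperature.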

[15] = biological target: Peroxisome proliferator-activated receptor delta (Homo sapiens) (UniProt Q03181); assay: qHTS assay to identify small molecule agonists of the peroxisome proliferator-activated receptor delta (PPARd) signaling pathway (AID 743212; calls by dose curve)
How it was run: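 Cells expressing a UAS-driven beta-lactamase reporter (PPARd-bla HEK293H) were given test compounds after a 5 h settle and kept at 37 C. Reporter activity was then measured as FRET fluorescence using LiveBLAzer B/G substrate.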

[16] = qHTS assay to identify small molecule antagonists of the farnesoid-X-receptor (FXR) signaling pathway - cell viability counter screen (AID 743221; active = well fitted cell-killing curve with a large enough effect in the repeat runs, not every such curve was filed as active; note: nearly all actives have a fitted effect of over 50% in size)
How it was run: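 In GeneBLAzer FXR-UAS-bla HEK 293T cells stimulated with 50 uM chenodeoxycholic acid (final), compounds acted for 16 h at 37 C. Viability was assessed afterwards by CellTiter-Glo luminescence.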

[17] = biological target: Vitamin D3 receptor (Homo sapiens) (UniProt P11473); assay: qHTS assay to identify small molecule antagonists of the vitamin D receptor (VDR) signaling pathway (AID 743223; active = well fitted inhibition curve with a large enough effect in the signal ratio in the repeat runs, not every such curve was filed as active; the % refers to the signal ratio)
How it was run: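 Agonist 1alpha,25-dihydroxyvitamin D3 (3 nM in well) was added with each compound to VDR-bla cells preincubated 4 h. Cells stood 16 h at 37C, then FRET substrate 2 h at room temperature; fluorescence intensity recorded.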

[18] = biological target: Peroxisome proliferator-activated receptor delta (Homo sapiens) (UniProt Q03181); assay: qHTS assay to identify small molecule antagonists of the peroxisome proliferator-activated receptor delta (PPARd) signaling pathway (AID 743215; active = well fitted inhibition curve with a large enough effect in the signal ratio in the repeat runs, not every such curve was filed as active; the % refers to the signal ratio;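 note: cells stimulated with agonist L165041 at 300 nM final during compound exposure; series mostly up to about 62 µM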)
How it was run: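 Plated HEK293H PPARd-bla cells rested 5 h at 37 C and 5% CO2. Compound, then agonist L165041 at 300 nM final, was added; 17 h at 37 C followed. Substrate loading, 2 h room temperature, fluorescence measured.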

[19] = biological target: Bile acid receptor (Homo sapiens) (UniProt Q96RI1); assay: qHTS assay to identify small molecule antagonists of the farnesoid-X-receptor (FXR) signaling pathway (AID 743217; active = well fitted inhibition curve with a large enough effect in the signal ratio in the repeat runs, not every such curve was filed as active; the % refers to the signal ratio)
How it was run: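 Screen of the Tox21 10K library in quantitative HTS format using FXR-UAS-bla HEK 293T reporter cells. Agonist chenodeoxycholic acid, 50 uM final, added with compounds; 16 h incubation at 37 °C; beta-lactamase FRET fluorescence measured.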

[20] = biological target: Aryl hydrocarbon receptor (Homo sapiens) (UniProt P35869); assay: qHTS assay to identify small molecule that activate the aryl hydrocarbon receptor (AhR) signaling pathway (AID 743085);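 note: HG2L7.5c1 human HepG2 liver cells with stably integrated DRE-driven firefly reporter; series mostly up to about 70 µM; nearly all actives have a fitted effect of over 15% in size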
How it was run: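 24 h compound exposure, 37C, HepG2-derived HG2L7.5c1 cells with DRE-responsive luciferase. Readouts: fluorescence viability, then luminescence at room temperature after 30 min.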
% is set by controls: 0 for no effect and ±100 for the full control effect.

Chain of Peroxisome proliferator-activated receptor gamma (Homo sapiens) (P37231 whole entry, looked up): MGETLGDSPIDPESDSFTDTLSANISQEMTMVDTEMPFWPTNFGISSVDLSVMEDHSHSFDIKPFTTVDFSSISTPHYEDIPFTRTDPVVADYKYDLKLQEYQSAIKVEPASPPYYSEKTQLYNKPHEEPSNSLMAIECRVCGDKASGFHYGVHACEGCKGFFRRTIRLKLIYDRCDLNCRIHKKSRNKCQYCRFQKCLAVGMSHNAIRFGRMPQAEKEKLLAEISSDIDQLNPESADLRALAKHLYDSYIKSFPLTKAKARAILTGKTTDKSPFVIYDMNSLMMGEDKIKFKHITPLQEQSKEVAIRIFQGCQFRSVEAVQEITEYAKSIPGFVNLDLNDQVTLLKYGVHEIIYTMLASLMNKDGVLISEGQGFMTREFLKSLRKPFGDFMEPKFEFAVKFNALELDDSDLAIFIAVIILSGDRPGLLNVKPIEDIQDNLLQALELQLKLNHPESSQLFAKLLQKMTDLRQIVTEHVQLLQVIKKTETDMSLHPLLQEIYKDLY
Chain of Vitamin D3 receptor (Homo sapiens) (P11473 whole entry, looked up): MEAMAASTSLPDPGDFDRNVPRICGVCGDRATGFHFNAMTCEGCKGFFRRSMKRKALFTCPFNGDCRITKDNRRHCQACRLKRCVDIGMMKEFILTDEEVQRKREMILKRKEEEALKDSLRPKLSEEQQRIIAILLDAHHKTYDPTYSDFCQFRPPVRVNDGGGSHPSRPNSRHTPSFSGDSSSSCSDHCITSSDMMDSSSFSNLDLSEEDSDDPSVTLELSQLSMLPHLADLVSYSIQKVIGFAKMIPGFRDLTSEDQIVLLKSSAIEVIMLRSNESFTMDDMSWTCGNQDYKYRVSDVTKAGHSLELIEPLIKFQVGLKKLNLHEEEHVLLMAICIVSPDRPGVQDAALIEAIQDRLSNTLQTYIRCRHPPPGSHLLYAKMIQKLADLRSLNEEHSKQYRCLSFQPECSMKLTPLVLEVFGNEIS
Chain of Bile acid receptor (Homo sapiens) (Q96RI1 whole entry, looked up): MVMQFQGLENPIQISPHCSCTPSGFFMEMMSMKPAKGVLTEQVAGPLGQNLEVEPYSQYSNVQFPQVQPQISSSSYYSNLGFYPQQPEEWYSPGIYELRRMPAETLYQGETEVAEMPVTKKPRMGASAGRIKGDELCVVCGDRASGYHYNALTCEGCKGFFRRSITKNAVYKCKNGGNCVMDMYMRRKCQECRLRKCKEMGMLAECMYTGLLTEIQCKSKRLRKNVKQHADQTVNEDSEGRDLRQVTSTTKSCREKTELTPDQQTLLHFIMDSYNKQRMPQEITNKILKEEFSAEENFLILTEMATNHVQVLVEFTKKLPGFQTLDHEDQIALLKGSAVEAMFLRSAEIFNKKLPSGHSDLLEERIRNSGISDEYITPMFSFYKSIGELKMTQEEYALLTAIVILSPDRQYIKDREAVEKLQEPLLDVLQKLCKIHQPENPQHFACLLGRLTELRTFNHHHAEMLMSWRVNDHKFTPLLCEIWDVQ
Chain of Peroxisome proliferator-activated receptor delta (Homo sapiens) (Q03181 whole entry, looked up): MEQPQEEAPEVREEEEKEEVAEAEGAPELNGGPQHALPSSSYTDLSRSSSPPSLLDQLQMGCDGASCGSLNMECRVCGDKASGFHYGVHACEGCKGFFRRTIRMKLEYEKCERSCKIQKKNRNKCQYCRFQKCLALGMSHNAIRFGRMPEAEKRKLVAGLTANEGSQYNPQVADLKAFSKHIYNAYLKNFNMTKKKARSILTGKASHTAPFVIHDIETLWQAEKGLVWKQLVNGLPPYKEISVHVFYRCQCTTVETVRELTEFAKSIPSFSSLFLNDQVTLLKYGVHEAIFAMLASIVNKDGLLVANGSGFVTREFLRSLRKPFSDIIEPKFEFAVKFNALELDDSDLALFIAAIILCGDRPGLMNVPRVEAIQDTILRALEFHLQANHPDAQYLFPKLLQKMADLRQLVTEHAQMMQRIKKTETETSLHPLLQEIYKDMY
Chain of Aryl hydrocarbon receptor (Homo sapiens) (P35869 whole entry, looked up): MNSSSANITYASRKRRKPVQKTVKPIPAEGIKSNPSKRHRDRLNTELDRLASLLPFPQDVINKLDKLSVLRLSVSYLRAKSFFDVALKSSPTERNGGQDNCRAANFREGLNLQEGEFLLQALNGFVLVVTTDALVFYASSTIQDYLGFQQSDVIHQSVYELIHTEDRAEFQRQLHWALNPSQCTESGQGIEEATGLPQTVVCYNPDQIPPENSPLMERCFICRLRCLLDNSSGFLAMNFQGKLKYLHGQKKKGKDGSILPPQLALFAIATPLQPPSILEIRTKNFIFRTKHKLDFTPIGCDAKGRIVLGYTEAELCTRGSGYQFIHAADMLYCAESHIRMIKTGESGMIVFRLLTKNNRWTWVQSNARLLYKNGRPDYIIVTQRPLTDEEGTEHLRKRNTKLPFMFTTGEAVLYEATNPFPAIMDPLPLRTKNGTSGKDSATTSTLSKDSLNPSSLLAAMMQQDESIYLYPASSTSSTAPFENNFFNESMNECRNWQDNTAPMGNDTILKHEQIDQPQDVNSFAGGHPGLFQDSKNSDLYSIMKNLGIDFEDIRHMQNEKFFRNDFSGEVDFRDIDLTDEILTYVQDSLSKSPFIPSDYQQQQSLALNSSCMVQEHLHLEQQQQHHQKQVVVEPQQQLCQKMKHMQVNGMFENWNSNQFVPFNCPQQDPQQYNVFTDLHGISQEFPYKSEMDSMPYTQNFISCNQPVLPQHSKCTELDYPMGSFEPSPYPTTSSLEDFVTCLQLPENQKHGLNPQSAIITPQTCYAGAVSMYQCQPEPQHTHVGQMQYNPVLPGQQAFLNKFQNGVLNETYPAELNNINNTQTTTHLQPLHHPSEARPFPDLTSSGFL

CN1CCCC1
inactive: Potency [1] | Potency [2] | outcome [3] | Potency [4] | Potency [5] | Potency [6] | outcome [7] | outcome [8] | Potency [9] | Potency [10] | Potency [11] | outcome [12] | outcome [13]

C=C1CC[C@H]2C[C@@H]1C2(C)C
inactive: Potency [1] | Potency [2] | outcome [3] | outcome [14] | Potency [5] | Potency [6] | outcome [7] | outcome [8] | Potency [9] | outcome [15] | Potency [11] | Potency [16] | outcome [13] | outcome [17]

C=CCOCC(CC)(CO)COCC=C
inactive: Potency [2] | outcome [14] | Potency [5] | Potency [6] | outcome [7] | outcome [8] | Potency [9] | outcome [15] | Potency [10] | Potency [18] | Potency [11] | Potency [16] | outcome [17]

CN(C)CCCSc1ccccc1NC(=O)/C=C/c1ccccc1
inactive: Potency [1] | Potency [2] | outcome [3] | Potency [6] | outcome [7] | outcome [8] | Potency [9] | outcome [15] | Potency [10] | Potency [18] | outcome [12] | Potency [16] | outcome [13] | outcome [17]

CCS(=O)(=O)c1ccc(OC)c(C(=O)OC)c1
inactive: outcome [14] | Potency [6] | outcome [7] | outcome [8] | Potency [9] | outcome [15] | Potency [10] | Potency [18] | outcome [19] | Potency [11] | outcome [12] | Potency [16]

Cc1[nH]c(=O)c(C#N)cc1-c1ccc2nccn2c1
inactive: Potency [2] | outcome [14] | Potency [6] | outcome [7] | outcome [8] | Potency [9] | outcome [15] | Potency [10] | Potency [18] | Potency [11] | Potency [16] | outcome [13] | outcome [17]

CCOC(=O)C(=O)OCC
inactive: Potency [2] | outcome [3] | Potency [4] | Potency [5] | Potency [6] | outcome [7] | outcome [8] | Potency [9] | outcome [15] | Potency [10] | Potency [18] | Potency [11] | Potency [16] | outcome [13] | outcome [17]

CN1N=C(C(N)=O)CCC1=O
inactive: Potency [4] | outcome [14] | Potency [5] | Potency [6] | outcome [7] | outcome [8] | Potency [9] | outcome [15] | Potency [11] | Potency [16] | outcome [13]

Nc1c2c(nc3ccccc13)CCCC2O (stereo not given)
inactive: Potency [1] | Potency [2] | outcome [3] | Potency [6] | outcome [7] | outcome [8] | Potency [9] | outcome [15] | Potency [10] | Potency [18] | Potency [11] | Potency [16]

CC(C)=CCCC(C)CC(=O)O (stereo not given)
inactive: Potency [20] | Potency [2] | outcome [3] | outcome [14] | Potency [6] | outcome [7] | outcome [8] | outcome [15] | Potency [10] | Potency [18] | Potency [11] | Potency [16] | outcome [13] | outcome [17]

CCc1cccc2c(CCO)c[nH]c12
inactive: Potency [4] | outcome [14] | Potency [5] | Potency [6] | outcome [7] | outcome [8] | Potency [9] | Potency [10] | Potency [18] | Potency [11] | Potency [16] | outcome [13] | outcome [17]

CC(NC(CCc1ccccc1)C(=O)O)C(=O)N1C(=O)N(C)CC1C(=O)O (stereo not given)
inactive: Potency [4] | outcome [14] | Potency [6] | outcome [7] | outcome [8] | Potency [9] | outcome [15] | Potency [10] | Potency [18] | outcome [12] | outcome [13] | outcome [17]

Brc1c(NC2=NCCN2)ccc2nccnc12
inactive: Potency [1] | Potency [2] | outcome [14] | Potency [5] | Potency [6] | outcome [7] | outcome [8] | Potency [9] | Potency [10] | Potency [11] | Potency [16] | outcome [13] | outcome [17]

COC(=O)CCSCCC(=O)OC
inactive: Potency [2] | Potency [5] | Potency [6] | outcome [7] | outcome [8] | Potency [9] | outcome [15] | Potency [18] | outcome [19] | outcome [12] | Potency [16]

CC(C)NCCCC1(C(N)=O)c2ccccc2-c2ccccc21
inactive: Potency [4] | outcome [14] | Potency [6] | outcome [7] | outcome [8] | Potency [9] | outcome [15] | Potency [11] | Potency [16] | outcome [13] | outcome [17]

Cc1sccc1Br
inactive: Potency [4] | Potency [5] | Potency [6] | outcome [7] | outcome [8] | Potency [9] | Potency [10] | outcome [19] | Potency [11] | outcome [12] | Potency [16] | outcome [13] | outcome [17]

N[C@@H](C(=O)N[C@@H]1C(=O)N2C(C(=O)O)=C(Cl)CS[C@H]12)c1ccccc1
inactive: Potency [1] | Potency [2] | outcome [3] | ratio activity, negative = inhibition [4] 6.67% [at 13.2 µM] | activation [5] -0.175% [at 8.36 µM] | viability change, negative = cytotoxic [6] 3.71% [at 8.36 µM] | activity change, negative = cytotoxicity [7] -29.5% [at 13.2 µM] | activation [8] -0.803% [at 13.2 µM] | activity change, negative = cytotoxicity [9] 12.6% [at 13.2 µM] | activation [15] 0.732% [at 13.2 µM] | ratio activity, negative = inhibition [18] 0.0649% [at 13.7 µM] | viability change, negative = cytotoxic [11] 3.28% [at 13.2 µM] | activation [12] 0.369% [at 13.2 µM] | activity change, negative = cytotoxicity [16] 6.46% [at 13.2 µM] | activation [13] 4.64% [at 13.4 µM] | activity change, negative = inhibition [17] 2.28% [at 6.95 µM]
